{"source": "PubChem BioAssay (NCI)", "note": "This is part of a sample that, as a whole, favours compounds with a hit. Of some 83,000 tested, about 20% had one in any assay.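 Note: values are percent growth. 100 is the growth of untreated cells, values between 100 and 0 indicate rising inhibition; between -100 and 0 indicates cell death.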 Calls of active or inactive are those of the source.", "data": [{"test_system": "IGROV1 ovarian", "assay": "NCI-60 one-dose screen, 48 h (100 = growth as untreated, 0 = no growth, -100 = all killed)", "settings": "10 µM unless noted", "method": "Growth inhibition of the IGROV1 human tumor cell line is measured as a screen for anti-cancer activity. Cells are grown in 96 well plates and exposed to the test compound for 48 hours. Compounds are tested at a single concentration, which is 10^-5 M for most compounds. The reported endpoint is percent growth (GI% or GIPRCNT), where numbers from 0 - 100% represent growth inhibition, and numbers from -100% - 0 represent cell death. For example, a value of 40 represents 60% growth inhibition. A value of 0 means no net growth occurred over the course of the experiment. A value of -40 indicates 40% of cells at the beginning of the experiment died by the end of the experiment. A value of -100 means all cells are dead at the end of the experiment.\nNCI-60 Human Tumor Cell Lines Screen was performed using the standard one-dose NCI protocol, which is described in more detail at https://dtp.cancer.gov/discovery_development/nci-60/default.htm.\nCompounds with GIPRCNT values below 10 were considered active. Activity score was based on GIPRCNT using the following formula: […]\nScore is 0 for GIPRCNT values of 100 or above, 50 for GIPRCNT values of 0, and 100 for GIPRCNT values of -100.", "values": [{"smiles": "COc1cccc(/C=C/C(=O)c2ccc(NC(=O)COc3cccc4cccnc34)cc2)c1", "growth": "100% (inactive)"}, {"smiles": "COc1ccc([C@@H]2[C@@H](O)C(=O)N2c2cc(OC)c(OC)c(OC)c2)cc1", "growth": "27.9% (inactive)"}, {"smiles": "Cc1ccccc1NC1CC(=O)N(c2ccc(Cl)cc2Cl)C1=O", "note": "(stereo not given)", "growth": "101% (inactive)"}, {"smiles": "CCOC(=O)/C(F)=C/C1CC1C1CCCCC1", "note": "(stereo not given)", "growth": "110% (inactive)"}, {"smiles": "C#C[C@]1(O)CC[C@H]2[C@@H]3CC=C4c5sc(C6CCOCC6)nc5CC[C@]4(C)[C@H]3CC[C@@]21C", "growth": "90.8% (inactive)"}, {"smiles": "COc1ccc(-c2oc3cc(O)cc(O)c3c(=O)c2OC)cc1O", "growth": "39.8% (inactive)"}, {"smiles": "COc1ccc(-c2nnc(SCc3ccc(O)c4ncccc34)n2-c2ccccc2)cc1", "growth": "10% (inactive)"}, {"smiles": "CC1CCN(S(=O)(=O)c2ncsc2-c2ccccc2)CC1", "growth": "94.2% (inactive)"}, {"smiles": "CCNC(=O)Oc1ccc(/C(=C(/C)c2ccc(Cl)cc2)c2ccc(OCCN(C)C)cc2)cc1", "growth": "64.4% (inactive)"}, {"smiles": "CCN1C(=O)N(CC)C2SC(N/N=C/c3ccccc3)=NC21", "note": "(stereo not given)", "growth": "28% (inactive)"}, {"smiles": "O=C(NCCCNc1cc(-c2cn(-c3ccccc3)nc2-c2cccc(O)c2)ccn1)Nc1cc(C(F)(F)F)cc(C(F)(F)F)c1", "growth": "64% (inactive)"}, {"smiles": "O=C(O)c1ccc(-n2cc(CNc3ccc(F)cc3)c(-c3ccc(C(F)(F)F)cc3)n2)cc1", "growth": "95% (inactive)"}, {"smiles": "COc1ccc(/C=C/C(=O)c2nnn(-c3ccc(C(=O)O)cc3)c2C)cc1OC", "growth": "96.1% (inactive)"}, {"smiles": "O=c1c2ccccc2nc(COc2ccccc2)n1/N=C/C=C/c1ccccc1", "growth": "90.2% (inactive)"}, {"smiles": "Brc1cccc(/C=N/Nc2nc(N/N=C/c3cccc(Br)c3)nc(N3CCOCC3)n2)c1", "growth": "42.8% (inactive)"}, {"smiles": "N/C(=N\\c1nc2ccc([N+](=O)[O-])cc2s1)C(Cl)(Cl)Cl", "growth": "65.1% (inactive)"}, {"smiles": "CCCC(=O)NC(c1cccnc1)c1cc(C(C)=O)c2cccnc2c1O", "note": "(stereo not given)", "growth": "36.7% (inactive)"}, {"smiles": "CNC(=O)c1c(NC(=O)c2ccc(F)cc2F)sc2c1CCC(=O)C2", "growth": "22.8% (inactive)"}, {"smiles": "O=C1c2c(c3c4cccnc4[nH]c3c3ccc4ccccc4c23)C(=O)N1CCN1CCCCC1", "growth": "42.8% (inactive)"}, {"smiles": "ClC(Cl)c1nc(-c2cccs2)n2nc(-c3ccccc3)cc2n1", "growth": "47.2% (inactive)"}, {"smiles": "C=C1C(=O)O[C@@H]2C[C@@H](C)CCC(=O)[C@](C)(OC(C)=O)C[C@H](OC(=O)/C(C)=C\\C)[C@@H]12", "growth": "89.2% (inactive)"}, {"smiles": "O=C1CC2(CCOCC2)Oc2ncccc21", "growth": "8.85% (active)"}, {"smiles": "COc1cc2c3c(n(CCCNC4CCCC4)c(=O)c2cc1OC)-c1cc2c(cc1C3=O)OCO2", "growth": "-48.7% (active)"}, {"smiles": "CC(C)=CCc1c2c(c(O)c3c1O[C@]14C(=C[C@@H]5C[C@H]1C(C)(C)O[C@@]4(C/C=C(/C)C(=O)O)C5=O)C3=O)CC(O)C(C)(C)O2", "note": "(stereo not given in full)", "growth": "5.2% (active)"}, {"smiles": "COc1cc(OC)c(S(N)(=O)=O)cc1C(=O)/C=C/c1ccccc1", "growth": "25.7% (inactive)"}, {"smiles": "Cc1ccc(NC(=O)c2ccc(CN3CCN(C)CC3)c(C(F)(F)F)c2)cc1Oc1ccc(-c2[nH]nc3ncnc(N)c23)cc1", "growth": "82.7% (inactive)"}, {"smiles": "COc1ccc(/C=C/C(=O)c2nnn(-c3ccc(Br)cc3)c2C)cc1OC", "growth": "69.2% (inactive)"}, {"smiles": "COc1ccc(CCN2C(=O)CSC2=S)cc1OC", "growth": "102% (inactive)"}, {"smiles": "NC(=S)N/N=C(/C=C/c1cn(-c2ccccc2)nc1-c1ccc(Cl)cc1)c1cc2ccccc2oc1=O", "growth": "36% (inactive)"}, {"smiles": "CCCCCCNC(=O)Oc1ccc(/C(=C(/C)c2ccc(OC)cc2)c2ccc(OCCN3CCCC3)cc2)cc1", "growth": "65.7% (inactive)"}, {"smiles": "N#Cc1c(NC(=O)c2ccccc2C(F)(F)F)sc2c1CCC(=O)C2", "growth": "15.2% (inactive)"}, {"smiles": "Cn1cc(-c2nn3c(=O)cc(-c4ccccc4)nc3s2)c2cc(F)ccc21", "growth": "65.2% (inactive)"}, {"smiles": "COc1ccc(NC(=O)[C@H](C)N)cc1C(=O)Nc1cccc(-c2cc(=O)c3c(OC)c(OC)c(OC)cc3o2)c1", "growth": "56.7% (inactive)"}, {"smiles": "Oc1ccc(CSc2nnc(-c3ccc(Br)cc3)n2-c2ccccc2)c2cccnc12", "growth": "18.9% (inactive)"}, {"smiles": "O=C1CSC(=O)N1Cc1cc2ccccc2nc1Cl", "growth": "99.9% (inactive)"}, {"smiles": "O=C1c2c(O)cc(O)cc2O[C@@H](c2ccc(O)cc2)[C@@H]1c1c(O)cc(O)c2c(=O)cc(-c3ccc(O)c(O)c3)oc12", "growth": "101% (inactive)"}, {"smiles": "CC(C)c1nn(-c2ccccc2)c(N2CCCCC2)c1/C=N/NC(N)=S", "growth": "83.9% (inactive)"}, {"smiles": "COc1ccc2c(C3=C(c4cn(C)c5ccccc45)C(=O)NC3=O)coc2c1", "growth": "47.2% (inactive)"}, {"smiles": "N/C(=N\\c1nc2c(Cl)cccc2s1)C(Cl)(Cl)Cl", "growth": "89.1% (inactive)"}, {"smiles": "COc1cc(C2CC(c3ccc(Nc4nc(NCCO)nc(Nc5ccc(Cl)cc5)n4)cc3)=Nc3c(N)nc(N)nc3N2)cc(OC)c1OC", "note": "(stereo not given)", "growth": "62.5% (inactive)"}]}]}
